# Shown are actives, neighbours in structure and some others; about 2.1% of the full set was active somewhere.
# Abeta yeast res: A-beta toxicity reversal in yeast; yeast expressing A-beta42, growth rescue, OD600, 48 h; response scale: 0% DMSO, 100% iron-clioquinol control; Potency, µM (doses to about 46.1 µM), usual class: activators; actives 0.063% (n = 410,000); also: nearly all actives have a fitted effect of over 55% in size
#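 Yeast growth medium received pinned compounds, then yeast cells expressing toxic A-beta were added; plates incubated at 30 C for 48 hr. Growth read as absorbance at 600 nm, normalized to DMSO and equimolar FeCl3 plus clioquinol controls.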
# AT treatment: potential ataxia-telangiectasia treatment; F2112 A-T fibroblasts, KAP-1 phosphorylation AlphaLISA; neocarzinostatin DNA damage 30 min before lysis; Potency, µM (titrated, usually from 57.5 µM), without a hit: at the highest dose activation, actives largely listed as activators; actives 0.19% (n = 320,000); also: % of control where 0% means no effect; nearly all actives have a fitted effect of over 45% in size
#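 hTERT-immortalized A-T patient fibroblasts (F2112), 500 cells/well in OPTI-MEM, 1% FBS, got compounds for 60 min, then NCS for 30 min at 37C. Lysates were then assayed for phospho-KAP-1 by AlphaLISA (anti-pKAP1 donor, anti-KAP1 acceptor beads), 6 hr at 25C.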
# TDP-43 yeast inh: rescues yeast growth from TDP-43 toxicity; TDP-43 expressing yeast growth rescue, BacTiter-Glo, 24 h; Potency, µM (highest dose often 46.1 µM), inactives show top-dose growth rescue (activation), usual class: activators; actives 1.8% (n = 410,000); AID 652104; also: % of control where 0% means no effect; nearly all actives have a fitted effect of over 50% in size
#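 Cell-based yeast growth screen: TDP-43 expression induced in galactose, inoculum OD600=0.02 after raffinose pregrowth to mid-log. Read-out BacTiter-Glo luminescence at 24 hr, 30 deg C; inhibition of toxicity seen as signal increase.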
# Glioma ERSR ind: inducers of ER stress response in human glioma cells. actives 0.02% (n = 420,000). Potency, µM, without a hit: top-dose activation, usual class: activators. U87-MG GRP78 promoter luciferase reporter, 16 h. AID 602332; also: series mostly up to about 76 µM; % of control where 0% means no effect; nearly all actives have a fitted effect of over 35% in size
#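 Stably transfected U87-MG glioma cells carrying a GRP78-based luciferase sensor; 16 h compound incubation. Luminescence end-point read 10 min after Bright-Glo addition at room temperature.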
# Mito fusion yeast: mitochondrial division inhibition or fusion activation; S. cerevisiae fusion-defective mutant growth rescue, CellTiterGlo 48 h; Potency, µM (top dose mostly 46.1 µM), for the others: at the top dose growth rescue (activation), hits mostly activators; actives 0.23% (n = 320,000); also: % of control where 0% means no effect; nearly all actives have a fitted effect of over 45% in size
#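 Yeast fusion mutant, YPEG (non-fermentable carbon), compound, 48 h at 37C non-permissive; CellTiterGlo added, 10 min RT, luminescence read. Rescued growth = division inhibition.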
# aSyn rescue: inhibitors of alpha-synuclein toxicity in yeast; Yeast expressing alpha-synuclein, growth rescue, BacTiter-Glo, 24 h; actives 0.14% (n = 370,000); Potency, µM (highest dose often 46.1 µM), without a hit: top-dose growth rescue (activation), usual class: activators; also: % of control where 0% means no effect; nearly all actives have a fitted effect of over 65% in size
#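 Rescue of yeast growth: cells expressing toxic alpha-synuclein, induced in galactose at OD600 0.02, incubated with compound 24 h at 30 C. ATP luminescence quantified growth; inhibitors of toxicity appear as activators.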
# The depositor's hits bear a star; i = inactive; ? = inconclusive; . = no result shown; [ ] = remark or other dose. Calls follow the shape of the dose curve; as a rule, active = well fitted curve in the direction sought with a large enough effect; inconclusive = small, poorly fitted or top-dose-only effect, or another doubt; inactive = no such curve, though single readings can be large; an effect the other way counts as inactive or inconclusive. Potency is read from the fitted curve at half-maximal effect.
SMILES,Abeta yeast res,AT treatment,TDP-43 yeast inh,Glioma ERSR ind,Mito fusion yeast,aSyn rescue
CN(CC(=O)Nc1ccccc1Br)C(=O)c1cc2c(s1)CCCCC2,i,2.9%,17.8µM*,7.2%,18.7%,1.7%
CCN(C(=O)COC(=O)c1c2c(nc3ccccc13)/C(=C/c1ccccc1)CC(C)C2)C1CCS(=O)(=O)C1 (stereo unspecified),i,-1.9%,14.1µM*,-1.5%,20µM*,12.9%
Clc1cccc(-n2ncc3c(NC4CCCCC4)ncnc32)c1,i,.,15.8µM*,-6.9%,.,.
O=C(CCC1N=C2c3ccccc3N=C(SCc3ccccc3Cl)N2C1=O)NCc1cccs1 (stereo unspecified),i,.,21.2%,-2.1%,.,.
CCOc1ccc(S(=O)(=O)N(C(=O)c2ccncc2)c2ccc3oc(C)c(C(=O)OC)c3c2)cc1,i,.,18.9%,1.3%,.,.
O=C(NCC1CCCO1)C(c1cccs1)N(C(=O)c1ccc(-c2ccccc2)[nH]1)C1CCCC1 (stereo unspecified),i,-4.8%,20.3%,1.0%,20.7%,14.3%
Cc1ccc(-n2ncc3c(NC4CCCCCC4)ncnc32)cc1,i,.,?,0.3%,.,.
O=[N+]([O-])c1nn(-c2ccc3c(c2)OCCO3)n(O)c1=NC1CCCC1,i,0.2%,5.01µM*,-6.1%,12.5%,-0.3%
COc1ccc(/C(N)=N/OC(=O)CN(C)S(=O)(=O)c2ccc(C)cc2)cc1,i,16.2%,0.0%,-2.0%,3.3%,0.4%
COc1cc(=O)n2c(c1C(=O)NCc1ccsc1)CCN(Cc1nc3ccccc3[nH]1)CC2,.,.,.,0.2%,.,.
CCN1/C(=C/C=C/C=C/c2sc3ccccc3[n+]2CC)Sc2ccccc21,.,31.6µM*,.,-9.9%,?,-65.0%
S=c1nc(-c2ccccc2)[nH]c2ccc(Br)cc12,?,31.6µM*,?,0.0%,-7.7%,-16.4%
O=C1NC(=O)/C(=C/c2ccc3c(c2)OC(F)(F)O3)S1,.,.,.,-0.7%,3.66µM*,-38.7%
CC1C(=O)N(Cc2cn(Cc3ccco3)nn2)CCS(=O)(=O)N1Cc1ccc(-c2ccc(Cl)cc2)cc1 (stereo unspecified),i,.,35.5µM*,-3.2%,.,3.0%
O=C(CN1C(=O)c2cccc([N+](=O)[O-])c2C1=O)NCc1ccccc1,i,3.16µM*,3.0%,-3.8%,-3.0%,0.0%
Fc1ccc(CNC(=S)Nc2ccccc2F)cc1,?,-2.0%,?,-1.6%,-12.6%,-1.4%
C(=C\c1nc(-c2cccnc2)no1)/c1ccccc1,i,-0.4%,2.24µM*,-3.4%,-5.1%,-6.6%
COc1ccc(NC(=O)CSc2c3c(nc4cc(Cl)ccc24)CCCC3)cc1OC,i,?,12.8%,-13.0%,5.5%,8.8%
CCOc1cc(/C=N/NC(=O)CN2CCCCC2)ccc1OCc1cccc(Cl)c1,i,-0.4%,12.6µM*,-5.2%,2.6%,0.1%
CC(=O)N1CCc2c(sc3c2c(=O)n(Cc2ccccc2)c(=O)n3Cc2ccccc2Cl)C1,i,.,15.8µM*,-2.7%,.,.
Cn1c(=N)n(CC(=O)c2ccc(Cl)c(Cl)c2)c2ccccc21,i,28.2µM*,21.9%,-11.1%,8.8%,5.9%
N#Cc1ccc(Nc2nc(-c3ccccc3)cs2)cc1,i,.,3.16µM*,1.9%,.,0.3%
Cc1ccc(C(C)C)c(OCCSc2nc3ccccc3n2CC(O)CO)c1 (stereo unspecified),i,.,35.5µM*,-3.8%,.,.
Nc1c(C(=O)c2ccc(Cl)cc2)oc2ccccc12,i,9.5%,15.0%,3.7%,25.1µM*,1.3%
Cc1cnc(-n2ncc(C(=O)N(C)CCc3ccccn3)c2-c2cccs2)nc1-c1ccc(F)cc1,.,.,.,-3.4%,.,.
SMILES,Abeta yeast res,AT treatment,TDP-43 yeast inh,Glioma ERSR ind,Mito fusion yeast,aSyn rescue
CCOC(=O)CC(=O)CSc1nc2c(sc(=S)n2-c2ccccc2)c(=O)[nH]1,i,-8.6%,2.7%,3.6%,7.3%,17.1%
O=c1oc2ccccc2c(NC2CCCCC2)c1NS(=O)(=O)c1ccc(Br)cc1,i,2.5%,1.3%,-8.0%,-8.7%,2.3%
COc1ccc(N2CCN(C(=O)c3cc(N4C(=O)C5C6CCC(C6)C5C4=O)ccc3Cl)CC2)cc1 (stereo unspecified),i,-10.1%,2.9%,-4.7%,-0.8%,2.4%
CCc1noc(C)c1C(=O)Nc1nc(-c2cccs2)cs1,i,-6.8%,12.6µM*,0.8%,27.5%,-10.4%
Cc1cc(C(=O)N2CCN(c3cc(Cl)ccc3C)CC2)c2c(C)nn(-c3ccccc3)c2n1,i,.,5.3%[9.22 µM],-2.9%,.,.
COC(=O)[C@@H]1C[C@@H](NC(=O)c2ccc(C(F)(F)F)cc2)CN1Cc1cccc(O)c1,.,.,.,3.6%,.,.
COc1ccc(-c2nc3sc(CCNS(=O)(=O)c4c(C)cc(C)cc4C)c(C)n3n2)cc1,?,.,35.5µM*,-1.8%,.,.
Cc1ccc(-c2cc(C(=O)NCCCN3CCOCC3)c3ccccc3n2)cc1,i,-2.8%,6.2%,0.8%,-4.9%,1.2%
CN(C)c1ccc(/C=C/c2c([N+](=O)[O-])c(=O)n(C)c(=O)n2C)cc1,i,-6.7%,3.2%,2.2%,-7.0%,-7.2%
CC(=O)OC[C@@H]1O[C@H](C/C=N\O[C@@H](C)CN2CCCCc3nc(C)c(C)cc32)C=C[C@@H]1OC(C)=O,.,.,.,-2.5%,.,.
C=CCS(=O)(=O)c1nc2ccccc2s1,i[9.22 µM],27.8%,22.4µM*,-14.7%,-10.4%,-0.5%
Cc1cccc(CCN=c2c([N+](=O)[O-])nn(-c3ccccc3)n2O)c1,i,-0.7%,15.8µM*,6.1%,7.0%,1.5%
CC1(Cc2ccccc2OC(F)(F)F)C(=O)Nc2ccc(-c3ccsc3)cc21 (stereo unspecified),i,.,20µM*,-12.0%,.,-60.5%
O=C(CCCCCN1C(=O)[C@@H]2Cc3ccccc3CN2C1=O)Nc1cccc(F)c1,i,2.9%,-2.3%,-0.1%,12.6µM*,8.5%
COc1cccc2sc(N3CCN(C(=O)CCS(=O)(=O)c4ccc(F)cc4)CC3)nc12,i,.,20.1%,-2.2%,.,.
CC(C)c1ccc(C2=CC(c3cccc(Cl)c3)n3ncnc3N2)cc1 (stereo unspecified),i,.,12.6µM*,0.1%,.,.
NC(C(=O)N[C@@H]1C(=O)N2C(C(=O)O)=C(Cl)CS[C@H]12)c1ccccc1 (stereo partly specified),.,.,.,-3.5%,4.0%,-14.1%
COc1ccc(-c2csc(C(O)c3ccc(F)c(OC)c3)n2)cc1 (stereo unspecified),?,.,22.4µM*,-0.8%,.,17.8µM*
CCc1ccc(Nc2ccc(C(=O)O)cc2[N+](=O)[O-])cc1,i,11.8%,?,-1.3%,20µM*,0.5%
Cc1ccc(NC(=O)NCc2c(-n3cccc3)sc3c2CCCC3)c(Cl)c1,i,.,4.1%[9.22 µM],-6.1%,.,.
COc1ccc(CC(=O)O/N=C(\N)Cc2ccc(OC)c(OC)c2)cc1,i,-9.5%,?,-2.5%,1.2%,-11.1%

# Assay outcomes from PubChem.
